The panel holds about 79,000 compounds, 15% with a hit somewhere; the sample as a whole holds those more often. Rule as the data show it: active = growth inhibition above about 70%; inactive = the rest.
How the values were obtained:
[1] = NCI Yeast Anticancer Drug Screen. Data for the mec2-1 strain (AID 157); settings: S. cerevisiae mec2-1 strain, at 50.0 µM, stronger effect = higher value
Method in brief: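 Yeast mec2-1 mutant treated with compound. Readout: growth inhibition vs vehicle controls.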

[2] = NCI Yeast Anticancer Drug Screen. Data for the cln2 rad14 strain (AID 165);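 also: 0% = growth equal to vehicle treated cultures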; settings: S. cerevisiae cln2 rad14 strain, at 50.0 µM, stronger effect = higher value
Method in brief: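 cln2 rad14 yeast strain; compound exposure; growth inhibition read vs vehicle controls.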

[3] = NCI Yeast Anticancer Drug Screen. Data for the bub3 strain (AID 167); settings: S. cerevisiae bub3 mutant strain, at 50.0 µM, stronger effect = higher value
Method in brief: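 Mutant yeast screening strain plus compound; vehicle-treated cultures serve as the 0% inhibition reference.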

[4] = NCI Yeast Anticancer Drug Screen. Data for the mlh1 rad18 strain (AID 175); settings: S. cerevisiae mlh1 rad18 strain growth inhibition; at 50.0 µM; stronger effect = higher value
Method in brief: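 Yeast w/ defined DNA-repair lesions; compound exposure; growth vs vehicle controls → % inhibition.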

[5] = NCI Yeast Anticancer Drug Screen. Data for the rad50 strain (AID 155);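 also: 0% = growth of vehicle-only cultures of the same strain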; settings: S. cerevisiae rad50 strain growth inhibition; at 50.0 µM; stronger effect = higher value
Method in brief: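 Vehicle-treated cultures provide the reference for the growth inhibition reported for compound-exposed, repair-deficient yeast.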

[6] = NCI Yeast Anticancer Drug Screen. Data for the sgs1 mgt1 strain (AID 161);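 also: 0% = growth of cultures given vehicle only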; settings: S. cerevisiae sgs1 mgt1 strain, at 50.0 µM, stronger effect = higher value
Method in brief: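 Inhibition of yeast growth, normalised to vehicle-treated controls, is reported for a strain bearing genetic alterations in DNA damage repair.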

Measured: growth inhibition

C=C1CC2(C)CCC(OC(=O)C3(C)OC3C)C(C)(OC(C)=O)C2CC1=C(C)C (stereo not given)
inactive: [1] -36.8% | [2] 16.2% | [3] -4.85% | [4] -55%

Cn1/c(=N/Sc2nnnn2-c2ccccc2)sc2ccccc21
inactive: [5] 13.6% | [4] 29.9%

COc1ccc2nc(NC(=O)/C(C#N)=C/c3ccccc3)sc2c1
inactive: [1] -24.9% | [6] 44.6% | [2] -3.3% | [3] -8.95% | [4] -5.7%

O=C(Cc1nc2ccc(C(=O)c3ccccc3)cc2[nH]c1=O)C(=O)Nc1ccccc1[N+](=O)[O-]
inactive: [1] -15.6% | [6] 7.75% | [2] 9.35% | [3] 6.15% | [4] 12.3%

CCCCCCCCCCCC(=O)CCCCC
inactive: [5] -29.5% | [4] -29.4%

CC1=NOC(=O)C1C(C)(C)C1C(=O)ON=C1C (stereo not given)
inactive: [5] 8.25% | [4] -18.4%
